# Laboratory results published in PubChem BioAssay (Tox21).
# Unmarked numbers belong to inactive results. Results filed as inconclusive are left out. A call without a number means that no potency is given here. Activity calls are given as the source filed them. Unless noted, the call rests on the fitted dose curve; in most records, active means well fitted curve in the direction sought with a large enough effect in the repeat runs; inconclusive means weak or mixed curves; inactive means no such curve, though single readings can be large; an effect the other way counts as inactive or inconclusive.
# Assays:
# [1] = qHTS assay for small molecule agonists of the p53 signaling pathway (AID 651631; calls by dose curve; further: nearly all actives have a fitted effect of over 15% in size)
# Outline: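 We treat p53RE-bla HCT-116 cells with compounds for 16 h at 37 °C, add LiveBLAzer B/G FRET substrate for 2 h at room temperature, and measure fluorescence intensity.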
# [2] = qHTS assay for small molecules that induce genotoxicity in human embryonic kidney cells expressing luciferase-tagged ATAD5 (AID 651632); further: nearly all actives have a fitted effect of over 15% in size
# Outline: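 HEK293T cells carrying luciferase-tagged ATAD5 were given compound or DMSO vehicle and incubated 16 hr at 37C, 5% CO2. Luciferase activity was read after 30 min at room temperature with Amplite; a rise signals genotoxic stress.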
# [3] = qHTS assay for small molecule agonists of the p53 signaling pathway - cell viability (AID 651633; calls by dose curve;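 further: p53RE-bla HCT reporter cells with a stable beta-lactamase p53 reporter; series mostly up to about 83 µM; nearly all actives have a fitted effect of over 30% in size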)
# Outline: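 Viability counter-read: CellTiter-Glo luminescence (30 min, room temperature) in the same p53RE-bla plates. These plates had been exposed to compounds for 16 h at 37 C.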
# [4] = qHTS assay for small molecules that induce genotoxicity in human embryonic kidney cells expressing luciferase-tagged ATAD5 - cell viability (AID 651634; calls by dose curve; further: nearly all actives have a fitted effect of over 25% in size)
# Outline: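 HEK293T cells carrying luciferase-tagged ATAD5, 2,000 cells/well, exposed to compound for 15.5 hr at 37C. Viability read as live-cell protease activity by CellTiter-Fluor fluorescence after 30 min at 37C.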
# [5] = qHTS assay for small molecule disruptors of the mitochondrial membrane potential - cell viability (AID 720634; calls by dose curve;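 further: human HepG2 liver cancer cells; series mostly up to about 83 µM; nearly all actives have a fitted effect of over 20% in size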)
# Outline: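 HepG2 cells, 2,000 per well, attached overnight, then treated 1 hr at 37 C, 5% CO2. Viability read as ATP by CellTiter-Glo luminescence after 30 min at room temperature. Read in the same wells as the m-MPI membrane-potential dye assay.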
# [6] = qHTS assay to test for compound auto fluorescence at 590 nm (red) in HepG2 cells (AID 720674)
# Outline: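 Red autofluorescence (Ex/Em 540/590 nm, Rose Bengal sodium equivalents) was measured in HepG2 cells, 2,000 per well in MEM plus 10% FBS, plated overnight at 37 C. Readings were taken 1 hr after adding 23 nL compound or DMSO, at 37 C and 5% CO2.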
# [7] = qHTS assay to test for compound auto fluorescence at 460 nm (blue) in HEK293 cells (AID 720678)
# Outline: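 Auto fluorescence in the blue band was quantified as triamterene equivalency. HEK293 cells were seeded at 2,000/well, dosed after a 4-5 hr attachment, and kept overnight at 37C before the 405/460 nm reading.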
# [8] = qHTS assay to test for compound auto fluorescence at 590 nm (red) in HEK293 cells (AID 720679)
# Outline: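 Autofluorescence equivalency to Rose Bengal sodium, 540/590nm, in HEK293 cells exposed overnight to 23 nL compound per well.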
# [9] = qHTS assay to test for compound auto fluorescence at 535 nm (green) in HEK293 cells (AID 720680)
# [10] = qHTS assay to test for compound auto fluorescence at 460 nm (blue) in HEK293 cell free culture (AID 720681)
# Outline: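 Blue fluorescence (Ex 405/Em 460 nm, triamterene-equivalent) was read immediately after pin transfer of compound or DMSO into medium (DMEM, 10% FBS) without cells.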
# [11] = qHTS assay to test for compound auto fluorescence at 535 nm (green) in HEK293 cell free culture (AID 720682)
# Outline: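 Green-channel intensity (Ex/Em 485/535 nm) was recorded from compound-treated wells containing only DMEM with 10% FBS. Fluorescein provided the equivalency standard.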
# [12] = qHTS assay to test for compound auto fluorescence at 590 nm (red) in HEK293 cell free culture (AID 720683)
# Outline: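 Red-channel autofluorescence of compounds in culture medium (DMEM, 10% FBS), no cells, measured at 540/590 nm. Rose Bengal sodium is the reference fluorophore for equivalence.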
# [13] = qHTS assay to test for compound auto fluorescence at 590 nm (red) in HepG2 cell free culture (AID 720684)
# Outline: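 Steps: dispense MEM/10% FBS medium, no cells; pin compound or DMSO vehicle; read red channel, Ex/Em 540/590 nm. Output given as Rose Bengal sodium equivalents.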
# [14] = qHTS assay to test for compound auto fluorescence at 460 nm (blue) in HepG2 cell free culture (AID 720685)
# Outline: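 Compound (23 nL) or DMSO pinned into cell-free MEM with 10% FBS; blue fluorescence read at 405/460 nm excitation/emission, expressed as auto-fluorescence equivalency to triamterene.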
# [15] = qHTS assay to test for compound auto fluorescence at 460 nm (blue) in HepG2 cells (AID 720687)
# Outline: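 Blue-channel autofluorescence (Ex/Em 405/460 nm, triamterene-equivalent) was measured after 1 hr compound exposure at 37 C, 5% CO2. Cells were HepG2, plated overnight at 37 C in MEM plus 10% FBS.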
# [16] = target: Glucocorticoid receptor (Homo sapiens) (UniProt P04150); assay: qHTS assay to identify small molecule agonists of the glucocorticoid receptor (GR) signaling pathway (AID 720691; active means well fitted activation curve with a large enough effect in the signal ratio in the repeat runs, not every such curve was filed as active; the % refers to the signal ratio)
# Outline: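 GR-bla HeLa cells carrying a GRE-driven beta-lactamase reporter, exposed to compounds for 18 h at 37 C. Reporter activation read as fluorescence after 2 h with LiveBLAzer B/G FRET substrate at room temperature.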
# [17] = target: Glucocorticoid receptor (Homo sapiens) (UniProt P04150); assay: qHTS assay to identify small molecule antagonists of the glucocorticoid receptor (GR) signaling pathway (AID 720692; active means well fitted inhibition curve with a large enough effect in the signal ratio in the repeat runs, not every such curve was filed as active; the % refers to the signal ratio)
# Outline: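 GR-bla HeLa cells carrying a GRE-driven beta-lactamase reporter received compound after 4 h plating, then dexamethasone (5 nM final). After 18 h at 37C, the FRET substrate was loaded for 2 h at room temperature and fluorescence read.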
# [18] = qHTS assay to test for compound auto fluorescence at 535 nm (green) in HepG2 cells (AID 720675)
# [19] = qHTS assay to test for compound auto fluorescence at 535 nm (green) in HepG2 cell free culture (AID 720686)
# [20] = qHTS assay for small molecule disruptors of the mitochondrial membrane potential (AID 720635); further: potency means the concentration at half of the fitted maximal effect
# Outline: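 Mitochondrial membrane potential tracked with Mito-MPS dye, red aggregates (ex 540/em 590 nm) against green monomers (ex 490/em 535 nm). Compound treatment 1 hr at 37C, dye 30 min in HepG2.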
# Sequence of Glucocorticoid receptor (Homo sapiens) (P04150 whole entry, looked up): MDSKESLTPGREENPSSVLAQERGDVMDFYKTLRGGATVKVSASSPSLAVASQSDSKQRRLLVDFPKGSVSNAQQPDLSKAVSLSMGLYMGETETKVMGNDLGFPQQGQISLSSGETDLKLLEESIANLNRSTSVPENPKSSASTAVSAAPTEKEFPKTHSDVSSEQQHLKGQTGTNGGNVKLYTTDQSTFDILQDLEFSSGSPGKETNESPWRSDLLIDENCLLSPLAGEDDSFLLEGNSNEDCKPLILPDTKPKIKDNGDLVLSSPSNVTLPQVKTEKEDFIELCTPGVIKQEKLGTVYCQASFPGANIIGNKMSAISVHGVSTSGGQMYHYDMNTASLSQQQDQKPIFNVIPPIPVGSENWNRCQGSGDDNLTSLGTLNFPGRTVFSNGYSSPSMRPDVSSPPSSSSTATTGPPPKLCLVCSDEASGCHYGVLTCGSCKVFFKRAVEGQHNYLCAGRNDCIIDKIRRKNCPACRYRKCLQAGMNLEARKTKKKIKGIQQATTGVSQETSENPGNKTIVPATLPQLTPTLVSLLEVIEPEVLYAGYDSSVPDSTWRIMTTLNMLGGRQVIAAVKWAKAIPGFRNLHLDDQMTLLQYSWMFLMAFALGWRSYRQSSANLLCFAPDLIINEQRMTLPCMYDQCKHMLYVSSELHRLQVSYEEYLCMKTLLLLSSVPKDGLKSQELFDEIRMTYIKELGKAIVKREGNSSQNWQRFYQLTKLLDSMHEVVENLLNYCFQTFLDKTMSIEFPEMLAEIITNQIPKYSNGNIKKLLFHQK
smiles,measurement,setting,value
Cc1nc2ccccc2s1,Potency,[1],inactive
same,Potency,[2],inactive
same,Potency,[3],inactive
same,Potency,[4],inactive
same,Potency,[5],inactive
same,outcome,[6],inactive
same,Potency,[7],inactive
same,outcome,[8],inactive
same,outcome,[9],inactive
same,Potency,[10],inactive
same,outcome,[11],inactive
same,outcome,[12],inactive
same,outcome,[13],inactive
same,Potency,[14],inactive
same,Potency,[15],inactive
same,Potency,[16],inactive
same,Potency,[17],inactive
CCn1cc(C(=O)O)c(=O)c2cc(F)c(N3CCNCC3)nc21,Potency,[1],inactive
same,Potency,[2],inactive
same,Potency,[3],inactive
same,Potency,[4],inactive
same,"fluorescence, relative to Rose Bengal",[6],0.819% [at 18.6 µM]
same,"fluorescence, % of fluorescein control",[18],-0.0415% [at 18.6 µM]
same,"fluorescence, % of triamterene",[7],-0.37% [at 18.6 µM]
same,"fluorescence, % of fluorescein",[9],-0.0016% [at 18.6 µM]
same,"fluorescence, % of fluorescent control",[10],-0.0171% [at 18.6 µM]
same,activity change,[11],0.0215% [at 18.6 µM]
same,"fluorescence, % of fluorescent control",[12],-0.252% [at 18.6 µM]
same,"fluorescence, % of Rose Bengal",[13],-0.483% [at 18.6 µM]
same,"fluorescence, % of fluorescent control",[14],-0.0969% [at 18.6 µM]
same,"fluorescence, % of fluorescent control",[15],-0.0048% [at 18.6 µM]
CC(=O)Nc1ccc(N)cc1,Potency,[1],inactive
same,Potency,[2],inactive
same,Potency,[3],inactive
same,Potency,[4],inactive
same,Potency,[5],inactive
same,outcome,[6],inactive
same,outcome,[18],inactive
same,Potency,[7],inactive
same,outcome,[11],inactive
same,outcome,[12],inactive
same,outcome,[13],inactive
same,Potency,[14],inactive
same,outcome,[19],inactive
same,Potency,[15],inactive
same,Potency,[16],inactive
same,Potency,[17],inactive
O=C(OCCOCCO)c1ccccc1Nc1cccc(C(F)(F)F)c1,Potency,[1],inactive
same,Potency,[2],inactive
same,Potency,[3],inactive
same,Potency,[4],inactive
same,Potency,[20],inactive
same,"fluorescence, relative to Rose Bengal",[6],-0.199% [at 18.6 µM]
same,"fluorescence, % of fluorescein control",[18],0.199% [at 18.6 µM]
same,"fluorescence, % of triamterene",[7],-0.0212% [at 18.6 µM]
same,"fluorescence, % of fluorescent control",[8],0.0507% [at 18.6 µM]
same,"fluorescence, % of fluorescein",[9],-0.0064% [at 18.6 µM]
same,"fluorescence, % of fluorescent control",[10],-0.158% [at 18.6 µM]
same,activity change,[11],0.0151% [at 18.6 µM]
same,"fluorescence, % of fluorescent control",[12],-0.579% [at 18.6 µM]
same,"fluorescence, % of fluorescent control",[14],-0.0111% [at 18.6 µM]
same,"fluorescence, % of fluorescein control",[19],0.0209% [at 18.6 µM]
same,"fluorescence, % of fluorescent control",[15],-0.0068% [at 18.6 µM]
same,Potency,[16],inactive
CN1CCN(c2c(F)cc3c(=O)c(C(=O)O)cn4c3c2OCN4C)CC1,Potency,[1],inactive
same,Potency,[2],inactive
same,Potency,[3],inactive
same,Potency,[4],inactive
same,Potency,[5],inactive
same,outcome,[6],inactive
same,Potency,[7],inactive
same,outcome,[8],inactive
same,outcome,[9],inactive
same,Potency,[10],inactive
same,outcome,[11],inactive
same,outcome,[12],inactive
same,outcome,[13],inactive
same,Potency,[14],inactive
same,outcome,[19],inactive
same,Potency,[15],inactive
same,Potency,[16],inactive
same,Potency,[17],inactive
O=C(NCCCN1CCOCC1)c1ccc(Cl)cc1,Potency,[1],inactive
same,Potency,[2],inactive
same,Potency,[3],inactive
same,Potency,[4],inactive
same,Potency,[5],inactive
same,outcome,[6],inactive
same,Potency,[7],inactive
same,outcome,[8],inactive
same,outcome,[9],inactive
same,outcome,[11],inactive
same,outcome,[12],inactive
same,outcome,[13],inactive
same,Potency,[14],inactive
same,outcome,[19],inactive
same,Potency,[15],inactive
same,Potency,[16],inactive
same,Potency,[17],inactive
O=[N+]([O-])c1cccc(S(=O)(=O)NCCNS(=O)(=O)c2cccc([N+](=O)[O-])c2)c1,Potency,[1],inactive
same,Potency,[2],inactive
same,Potency,[3],inactive
same,Potency,[4],inactive
same,Potency,[20],11.9 µM (active)
same,outcome,[6],inactive
same,outcome,[18],inactive
same,Potency,[7],inactive
same,outcome,[8],inactive
same,outcome,[9],inactive
same,Potency,[10],inactive
same,outcome,[11],inactive
same,outcome,[12],inactive
same,outcome,[13],inactive
same,Potency,[14],inactive
same,outcome,[19],inactive
same,Potency,[16],inactive
same,Potency,[17],inactive
Cc1cc(OI)c(C(C)C)cc1-c1cc(C(C)C)c(OI)cc1C,Potency,[1],inactive
same,Potency,[2],inactive
same,Potency,[3],inactive
same,Potency,[4],inactive
same,outcome,[6],inactive
same,outcome,[18],inactive
same,Potency,[7],inactive
same,outcome,[8],inactive
same,outcome,[9],inactive
same,Potency,[10],inactive
same,outcome,[11],inactive
same,outcome,[12],inactive
same,Potency,[14],inactive
same,outcome,[19],inactive
same,Potency,[15],inactive
same,Potency,[16],inactive
CC(COc1ccc(C(C)(C)C)cc1)OS(=O)OCCCl (stereo not given),Potency,[1],inactive
same,Potency,[2],inactive
same,Potency,[3],inactive
same,Potency,[4],inactive
same,Potency,[20],inactive
same,outcome,[6],inactive
same,outcome,[18],inactive
same,Potency,[7],inactive
same,outcome,[8],inactive
same,outcome,[9],inactive
same,Potency,[10],inactive
same,outcome,[11],inactive
same,outcome,[12],inactive
same,outcome,[13],inactive
same,Potency,[14],inactive
same,outcome,[19],inactive
same,Potency,[15],inactive
